# Test results taken from the supplement of paper PMC6555819.
# Tested on: VDR:RXRa (NR concentration 270 nM, RXRa partner concentration 90 nM)
# Test: PBM binding z-score (relative to random genomic background probes); higher = stronger binding; sequences stand for … in GC…GCGATTGACAGCGTAGAATGAAGG
# Experimental: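 Protein-binding microarray (Agilent 4x180K custom design, double-stranded 60-nt probes: 5' GC cap, 34-nt variable region, 24-nt constant primer region; full probe sequence given). Purified or IVT nuclear receptor:RXRα heterodimers (3:1 NR:RXRα, mostly 270:90 nM) or homodimers were incubated for 1 h in PBS with 2% milk and no ligand, then detected with Alexa488 antibodies. Fluorescence from o1-orientation probes (~5 replicates averaged) was converted to z-scores against 500 random hg19 background probes. Variable regions are seed direct-repeat (DR0–DR5) sites, all their single-nucleotide variants and half-site ablations.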
row,Sequence,PBM binding z-score
1,TAGCCTAGGTCGTTCAGGGGCCAGTATAGAAAGC,0.798
2,TCTTGTAGGTCAATAGAGGTTAAGAAAGTGCGCT,4.85
3,ACGCGGAGGACAAAGGTCAGAGCTACGCCAGTGA,3.14
4,CAAACTAGGTCACCGAAAGGTCAAAGTCCGCATG,6.46
5,AGAATGAGGTTAAACGTAGATCAGGGAAGAAAGT,2.03
6,TTACCAAGGTGAAAGGTCGTTGCTGCACGCCTTG,3.19
7,CGAACTAGGTCACCCAGGACAGTGAATACATTGA,4.43
8,ATCGAAAGGTCCACGAGGTGAGTATACACCGTTT,1.22
9,CCTACTGGGCCACTAAAGGTCATTGATTCAGTGA,4.05
10,TATACAAGGTCAAAGGCCAGAGTACGAATGTCGA,4.83
11,TACCCTAGGTCATTGGGCCAGTATAGTACGCATC,2.73
12,ATCGAAAGGTCGACGAGGTGAGTAAACACCGTTT,5.22
13,CCAACTAGGTCAAAGGACAGTGAAAGGCGACGTA,1.45
14,CCAACTGGGCCAAAAAGGTCATTGATGCCGATAA,4.89
15,TTGCCAAGGTGAAAGGTCGTTGATGCACGCCTTG,3.23
16,CGTCAAAGGTCAGCAGGTCAGTGAAAGCGACGTG,5.16
17,ATATGTAGGTTAGGGTCAGTCAGAAAGTAGGGAA,2.49
18,CGAACAAGGTCATCCAGGACAGTGAATACATTGA,6.39
19,CAAACTAGGTCACAGTGGTCAAAGTCCGTGCGTA,4.36
20,CGCACTAGGTCATCCAGGACAGTGAATACATTGA,4.38

row,Sequence,PBM binding z-score
1,CCTACTGGGCCGTTCAGAGGTCATTGATCATATG,3.58
2,CGTTCAAGGTCAAAGGTCAGTGAAGAGATGACGG,6.9
3,CGAACTAGGTCAAAGGACATTGAAAGGCGACGTA,1.88
4,CCTTACGGGTAACGAGGTTATAGCACGACGAGCG,1.38
5,CGTCCAAGGTCATATGAGGTCAGTGAAGACAGAT,7.19
6,AGAATGGGGTTATACGTAGATCAGGGAAGAAAGT,3.03
7,CGAACGAGGTCATTGACAGGACAGTGAATAGTAA,5.64
8,AGAATGAGGTTACTAAAGATCAGGGAAACGCTTG,0.79
9,CGTCCAAGGACAATGCTAGGTCAGTGAAAGCATT,0.294
10,AACGAAAGGTCGAAGGTGAGTATACCCACCCGAA,2.9
11,TCTAGTTGGTCACGGAGGACACACACGACGGGTA,2.67
12,AGTCAAAGTTCAGGACGAGGTAACGTTAAGCACG,2.97
13,CGAACTAGGTCATCCAGGACCGTGAATACATTGA,2.39
14,GGAACGAGGGCAAAGTTCATAGCATCTGTCGACG,5.05
15,TCTGCTAGGTCAACGATGGTCAGTTAATCTGCTA,1.62
16,AGTCAAACTTCAGGACGAGGTAACGTAAAGCACG,-0.131
17,CGTCCAAGGTCTAGGTCAGTGAAAGAGACTCGAA,0.105
18,CGAACTACGTCATCCAGGACAGTGAATACATTGA,0.17
19,CGTCCAAAGTCAAAGGTCAGTGAAGAGATGACGG,3.16
20,TCTATTAGTTGATTAGGGCAACCGAAACAGCGGA,0.711
